# Data as given in publication PMC7862700, “An all-to-all approach to the identification of sequence-specific readers for epigenetic DNA modifications on cytosine”.
# What was measured:
# Assay in all cases: DAPPL (digital affinity profiling via proximity ligation, sequencing); 10 mM Tris-HCl pH 7.5, 50 mM NaCl, 1 mM DTT, 4% glycerol, room temperature, 30 min; GST-TFs on glutathione beads, 16-mer random dsDNA library, 0.1% formaldehyde crosslink after washing; high values mean tight binding
# FEV = molecular target: T1, FEV (Homo sapiens, UniProt Q99581 1-238); conditions: protein: recombinant; tags: N-terminal GST; dsDNA, one strand shown
# T1 sequence: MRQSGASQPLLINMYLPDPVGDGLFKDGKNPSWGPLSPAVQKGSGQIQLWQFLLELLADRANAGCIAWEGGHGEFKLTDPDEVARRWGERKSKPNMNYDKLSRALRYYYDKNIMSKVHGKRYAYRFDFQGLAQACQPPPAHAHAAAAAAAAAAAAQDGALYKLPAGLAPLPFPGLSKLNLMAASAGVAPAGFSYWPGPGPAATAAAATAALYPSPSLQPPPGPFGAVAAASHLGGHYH
# In short: (§1)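 Beads coated with glutathione captured GST-fused human transcription factors that had been expressed in yeast, and the factors were then given DNA barcodes and pooled with a tag-only sample. The pools were incubated with 200 nmole of a random double-stranded 16-mer DNA library in Tris/NaCl/DTT/glycerol buffer for 30 min at room temperature, washed, crosslinked with 0.1% formaldehyde and proximity-ligated with BsaI/T4 ligase at 37 °C for 1 h. PCR amplification and Illumina NextSeq500 sequencing came last. Binding signal is each hexamer's read frequency for a factor divided by its frequency for the tag-only sample.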
# ETV5 = ETV5 (Homo sapiens, UniProt P41161 1-510); conditions: protein: recombinant; tags: N-terminal GST; dsDNA, one strand shown
# Chain of ETV5 (P41161 whole entry): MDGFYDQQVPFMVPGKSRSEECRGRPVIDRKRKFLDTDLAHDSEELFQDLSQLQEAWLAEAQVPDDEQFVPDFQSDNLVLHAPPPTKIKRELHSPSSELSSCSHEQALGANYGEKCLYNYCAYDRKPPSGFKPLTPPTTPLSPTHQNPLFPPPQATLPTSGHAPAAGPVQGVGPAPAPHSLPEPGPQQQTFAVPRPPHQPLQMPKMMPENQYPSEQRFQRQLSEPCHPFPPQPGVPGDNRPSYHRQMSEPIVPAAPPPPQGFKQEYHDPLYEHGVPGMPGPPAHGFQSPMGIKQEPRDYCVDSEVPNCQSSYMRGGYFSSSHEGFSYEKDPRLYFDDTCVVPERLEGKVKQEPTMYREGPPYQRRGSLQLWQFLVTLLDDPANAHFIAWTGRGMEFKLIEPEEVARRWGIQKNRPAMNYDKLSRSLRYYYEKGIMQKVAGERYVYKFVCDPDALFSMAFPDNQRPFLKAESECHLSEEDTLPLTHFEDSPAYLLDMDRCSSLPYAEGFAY
# In short: as §1
# HSF1 = HSF1 (Homo sapiens, UniProt Q00613 1-529); conditions: protein: recombinant; tags: N-terminal GST; chain copies: 3; dsDNA, one strand shown
# Chain of HSF1 (Q00613 whole entry): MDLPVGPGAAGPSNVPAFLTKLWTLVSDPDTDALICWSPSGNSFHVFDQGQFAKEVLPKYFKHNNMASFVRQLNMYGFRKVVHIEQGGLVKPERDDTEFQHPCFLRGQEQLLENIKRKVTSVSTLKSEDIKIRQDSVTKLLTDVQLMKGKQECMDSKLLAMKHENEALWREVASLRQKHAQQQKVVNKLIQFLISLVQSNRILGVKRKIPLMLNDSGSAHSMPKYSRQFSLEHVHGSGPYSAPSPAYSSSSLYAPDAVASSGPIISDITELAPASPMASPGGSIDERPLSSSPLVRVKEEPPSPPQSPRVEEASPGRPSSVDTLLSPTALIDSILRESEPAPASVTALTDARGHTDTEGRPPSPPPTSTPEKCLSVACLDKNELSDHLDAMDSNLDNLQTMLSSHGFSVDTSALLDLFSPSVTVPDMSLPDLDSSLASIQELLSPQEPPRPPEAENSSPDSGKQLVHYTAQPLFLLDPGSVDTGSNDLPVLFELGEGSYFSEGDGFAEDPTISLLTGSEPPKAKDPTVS
# In short: as §1
# SPIC = molecular target: T2, SPIC (Homo sapiens, UniProt Q8N5J4 1-248); conditions: protein: recombinant; tags: N-terminal GST; dsDNA, one strand shown
# T2 sequence: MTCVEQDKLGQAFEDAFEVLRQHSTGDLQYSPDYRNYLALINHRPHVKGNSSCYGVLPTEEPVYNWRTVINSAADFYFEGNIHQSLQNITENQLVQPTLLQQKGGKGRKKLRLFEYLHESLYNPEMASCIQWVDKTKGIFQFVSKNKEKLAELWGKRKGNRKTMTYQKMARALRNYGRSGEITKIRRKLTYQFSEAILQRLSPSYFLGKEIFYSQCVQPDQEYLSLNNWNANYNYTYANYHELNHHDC
# In short: as §1
# ELF4 = ELF4 (Homo sapiens, UniProt Q99607 1-663); conditions: protein: recombinant; tags: N-terminal GST; dsDNA, one strand shown
# Chain of ELF4 (Q99607 whole entry): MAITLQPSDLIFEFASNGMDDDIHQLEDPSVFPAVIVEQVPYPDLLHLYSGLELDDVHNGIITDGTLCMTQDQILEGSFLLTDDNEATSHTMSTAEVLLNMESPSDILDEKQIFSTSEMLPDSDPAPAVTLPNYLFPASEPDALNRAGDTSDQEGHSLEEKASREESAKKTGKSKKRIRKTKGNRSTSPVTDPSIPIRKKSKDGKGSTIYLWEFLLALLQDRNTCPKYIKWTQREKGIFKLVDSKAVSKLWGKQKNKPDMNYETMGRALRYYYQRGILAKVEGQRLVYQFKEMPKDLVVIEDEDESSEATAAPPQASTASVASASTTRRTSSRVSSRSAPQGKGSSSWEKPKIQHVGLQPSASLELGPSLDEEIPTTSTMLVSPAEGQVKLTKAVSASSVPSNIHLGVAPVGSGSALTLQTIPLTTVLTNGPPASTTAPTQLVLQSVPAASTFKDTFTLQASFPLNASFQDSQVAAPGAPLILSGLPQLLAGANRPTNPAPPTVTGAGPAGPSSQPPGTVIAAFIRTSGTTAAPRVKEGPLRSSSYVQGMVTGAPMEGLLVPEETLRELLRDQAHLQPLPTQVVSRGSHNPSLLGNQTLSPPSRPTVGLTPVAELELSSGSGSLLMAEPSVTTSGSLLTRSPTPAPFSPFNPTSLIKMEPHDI
# In short: as §1
# ELK4 = molecular target: T3, ELK4 (Homo sapiens, UniProt P28324-2 1-405); conditions: protein: recombinant; tags: N-terminal GST; dsDNA, one strand shown
# T3 sequence: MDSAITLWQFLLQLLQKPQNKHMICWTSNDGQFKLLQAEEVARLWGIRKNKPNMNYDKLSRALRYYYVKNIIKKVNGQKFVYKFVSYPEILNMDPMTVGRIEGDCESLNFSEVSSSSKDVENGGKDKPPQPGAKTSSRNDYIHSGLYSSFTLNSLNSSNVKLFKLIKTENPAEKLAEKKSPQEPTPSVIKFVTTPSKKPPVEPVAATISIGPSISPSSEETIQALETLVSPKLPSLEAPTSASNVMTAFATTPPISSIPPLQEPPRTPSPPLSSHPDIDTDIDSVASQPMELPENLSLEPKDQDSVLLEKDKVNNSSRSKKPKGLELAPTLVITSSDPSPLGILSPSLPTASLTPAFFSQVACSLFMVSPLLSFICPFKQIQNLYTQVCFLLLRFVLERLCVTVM
# In short: as §1
# ETV2 = molecular target: T4, ETV2 (Homo sapiens, UniProt O00321 1-342); conditions: protein: recombinant; tags: N-terminal GST; dsDNA, one strand shown
# T4 sequence: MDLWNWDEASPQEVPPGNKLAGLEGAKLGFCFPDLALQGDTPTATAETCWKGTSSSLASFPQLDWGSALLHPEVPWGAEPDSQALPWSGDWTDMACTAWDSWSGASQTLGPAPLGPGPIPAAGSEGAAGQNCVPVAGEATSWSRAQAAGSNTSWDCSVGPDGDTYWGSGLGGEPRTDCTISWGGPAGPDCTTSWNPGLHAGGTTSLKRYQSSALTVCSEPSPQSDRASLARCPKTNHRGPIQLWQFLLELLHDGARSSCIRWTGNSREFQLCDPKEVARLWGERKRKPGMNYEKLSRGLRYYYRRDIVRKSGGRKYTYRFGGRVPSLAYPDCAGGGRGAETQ
# In short: as §1
# ELF3 = molecular target: T5, ELF3 (Homo sapiens, UniProt P78545 1-371); conditions: protein: recombinant; tags: N-terminal GST; dsDNA, one strand shown
# T5 sequence: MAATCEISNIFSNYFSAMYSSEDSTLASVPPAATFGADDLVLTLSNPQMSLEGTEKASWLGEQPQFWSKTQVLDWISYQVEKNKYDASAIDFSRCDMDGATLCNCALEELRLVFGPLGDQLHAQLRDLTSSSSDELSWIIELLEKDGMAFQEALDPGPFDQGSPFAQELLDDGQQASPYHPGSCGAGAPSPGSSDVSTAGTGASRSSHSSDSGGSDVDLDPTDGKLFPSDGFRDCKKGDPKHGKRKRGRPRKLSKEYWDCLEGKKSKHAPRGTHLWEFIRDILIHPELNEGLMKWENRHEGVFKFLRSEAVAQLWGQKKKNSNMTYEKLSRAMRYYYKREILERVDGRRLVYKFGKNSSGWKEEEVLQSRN
# In short: as §1
# CRX = CRX (Homo sapiens, UniProt O43186 1-299); conditions: protein: recombinant; tags: N-terminal GST; dsDNA, one strand shown
# Chain of CRX (O43186 whole entry): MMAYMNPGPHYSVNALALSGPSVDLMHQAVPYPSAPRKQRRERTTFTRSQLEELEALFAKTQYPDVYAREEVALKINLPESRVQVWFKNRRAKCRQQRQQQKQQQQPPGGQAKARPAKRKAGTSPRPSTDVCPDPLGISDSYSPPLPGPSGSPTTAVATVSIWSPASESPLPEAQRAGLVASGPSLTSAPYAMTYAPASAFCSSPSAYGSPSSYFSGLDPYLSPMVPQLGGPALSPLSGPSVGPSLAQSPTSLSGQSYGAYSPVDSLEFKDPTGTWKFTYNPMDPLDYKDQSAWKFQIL
# In short: as §1
# ETV1 = ETV1 (Homo sapiens, UniProt P50549 1-477); conditions: protein: recombinant; tags: N-terminal GST; dsDNA, one strand shown
# Chain of ETV1 (P50549 whole entry): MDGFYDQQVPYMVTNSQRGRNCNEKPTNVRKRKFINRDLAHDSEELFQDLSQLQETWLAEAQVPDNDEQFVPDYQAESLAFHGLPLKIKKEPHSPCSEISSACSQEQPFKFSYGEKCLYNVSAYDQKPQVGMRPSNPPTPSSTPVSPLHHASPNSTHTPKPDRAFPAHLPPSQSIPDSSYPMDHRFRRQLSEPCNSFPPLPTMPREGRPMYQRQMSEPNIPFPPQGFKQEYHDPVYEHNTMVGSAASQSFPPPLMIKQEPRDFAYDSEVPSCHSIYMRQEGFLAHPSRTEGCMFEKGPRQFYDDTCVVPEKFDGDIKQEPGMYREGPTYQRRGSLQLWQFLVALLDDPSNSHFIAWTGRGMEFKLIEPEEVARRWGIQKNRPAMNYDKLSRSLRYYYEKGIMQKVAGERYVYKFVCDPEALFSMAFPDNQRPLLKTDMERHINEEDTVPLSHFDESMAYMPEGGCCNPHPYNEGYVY
# In short: as §1
# ERF = molecular target: T6, ERF (Homo sapiens, UniProt P50548 1-548); conditions: protein: recombinant; tags: N-terminal GST; dsDNA, one strand shown
# T6 sequence: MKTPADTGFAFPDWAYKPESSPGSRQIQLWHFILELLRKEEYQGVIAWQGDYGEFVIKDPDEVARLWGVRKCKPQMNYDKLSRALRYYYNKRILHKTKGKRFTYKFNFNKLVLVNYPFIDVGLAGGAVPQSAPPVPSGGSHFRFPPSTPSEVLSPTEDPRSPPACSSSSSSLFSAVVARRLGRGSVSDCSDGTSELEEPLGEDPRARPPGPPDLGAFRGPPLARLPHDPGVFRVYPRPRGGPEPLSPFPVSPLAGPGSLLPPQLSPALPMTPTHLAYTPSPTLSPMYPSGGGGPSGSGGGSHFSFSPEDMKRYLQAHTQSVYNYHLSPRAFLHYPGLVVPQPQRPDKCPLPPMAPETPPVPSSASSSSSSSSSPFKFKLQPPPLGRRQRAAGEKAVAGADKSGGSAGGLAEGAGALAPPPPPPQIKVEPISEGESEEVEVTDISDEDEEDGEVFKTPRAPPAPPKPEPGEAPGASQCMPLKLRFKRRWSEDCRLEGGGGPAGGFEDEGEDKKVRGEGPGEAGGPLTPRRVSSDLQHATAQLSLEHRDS
# In short: as §1
# ETV3L = molecular target: T7, ETV3L (Homo sapiens, UniProt Q6ZN32 1-361); conditions: protein: recombinant; tags: N-terminal GST; dsDNA, one strand shown
# T7 sequence: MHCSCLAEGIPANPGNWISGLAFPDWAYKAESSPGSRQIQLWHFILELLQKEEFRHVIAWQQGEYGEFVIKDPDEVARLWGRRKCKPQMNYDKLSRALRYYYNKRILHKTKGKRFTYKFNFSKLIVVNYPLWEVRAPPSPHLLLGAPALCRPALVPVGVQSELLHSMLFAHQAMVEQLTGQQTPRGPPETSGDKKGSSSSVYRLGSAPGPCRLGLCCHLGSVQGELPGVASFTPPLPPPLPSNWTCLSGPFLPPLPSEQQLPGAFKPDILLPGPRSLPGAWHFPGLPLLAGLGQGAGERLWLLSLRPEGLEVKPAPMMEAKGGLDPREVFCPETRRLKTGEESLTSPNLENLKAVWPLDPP
# In short: as §1
# ETS2 = molecular target: T8, ETS2 (Homo sapiens, UniProt P15036 1-469); conditions: protein: recombinant; tags: N-terminal GST; dsDNA, one strand shown
# T8 sequence: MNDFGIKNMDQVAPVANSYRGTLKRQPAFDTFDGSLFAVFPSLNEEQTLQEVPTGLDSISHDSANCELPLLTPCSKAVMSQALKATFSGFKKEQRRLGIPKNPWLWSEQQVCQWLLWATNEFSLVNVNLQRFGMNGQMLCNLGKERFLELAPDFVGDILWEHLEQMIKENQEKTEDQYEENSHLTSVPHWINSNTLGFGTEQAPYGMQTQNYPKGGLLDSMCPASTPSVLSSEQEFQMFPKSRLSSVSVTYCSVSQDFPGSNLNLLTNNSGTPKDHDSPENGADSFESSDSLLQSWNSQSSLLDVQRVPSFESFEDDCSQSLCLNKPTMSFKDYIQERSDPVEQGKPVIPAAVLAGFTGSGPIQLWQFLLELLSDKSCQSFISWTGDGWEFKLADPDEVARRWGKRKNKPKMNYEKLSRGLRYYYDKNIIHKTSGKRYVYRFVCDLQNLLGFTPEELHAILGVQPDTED
# In short: as §1
# SPDEF = molecular target: T9, SPDEF (Homo sapiens, UniProt O95238 1-335); conditions: protein: recombinant; tags: N-terminal GST; dsDNA, one strand shown
# T9 sequence: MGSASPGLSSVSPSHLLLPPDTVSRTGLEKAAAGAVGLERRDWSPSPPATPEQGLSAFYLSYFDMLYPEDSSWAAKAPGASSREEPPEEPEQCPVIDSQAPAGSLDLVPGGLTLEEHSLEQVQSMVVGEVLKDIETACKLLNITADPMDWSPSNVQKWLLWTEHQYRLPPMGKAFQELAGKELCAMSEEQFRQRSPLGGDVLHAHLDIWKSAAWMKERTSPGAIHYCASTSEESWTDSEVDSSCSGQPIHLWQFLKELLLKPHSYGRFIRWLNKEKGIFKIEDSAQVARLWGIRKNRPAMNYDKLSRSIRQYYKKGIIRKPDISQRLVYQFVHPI
# In short: as §1
# ETV7 = molecular target: T10, ETV7 (Homo sapiens, UniProt Q9Y603 1-341); conditions: protein: recombinant; tags: N-terminal GST; dsDNA, one strand shown
# T10 sequence: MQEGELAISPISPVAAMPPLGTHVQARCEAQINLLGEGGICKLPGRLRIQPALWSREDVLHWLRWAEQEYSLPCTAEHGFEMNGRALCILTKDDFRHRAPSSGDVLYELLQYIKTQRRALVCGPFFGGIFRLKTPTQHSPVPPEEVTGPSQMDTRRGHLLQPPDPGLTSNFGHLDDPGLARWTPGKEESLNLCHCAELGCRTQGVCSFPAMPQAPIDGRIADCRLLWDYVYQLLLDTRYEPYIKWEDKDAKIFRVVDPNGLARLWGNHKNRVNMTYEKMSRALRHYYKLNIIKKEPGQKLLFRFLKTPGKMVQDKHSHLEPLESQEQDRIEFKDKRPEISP
# In short: as §1
# ELF5 = molecular target: T11, ELF5 (Homo sapiens, UniProt Q9UKW6-2 1-255); conditions: protein: recombinant; tags: N-terminal GST; dsDNA, one strand shown
# T11 sequence: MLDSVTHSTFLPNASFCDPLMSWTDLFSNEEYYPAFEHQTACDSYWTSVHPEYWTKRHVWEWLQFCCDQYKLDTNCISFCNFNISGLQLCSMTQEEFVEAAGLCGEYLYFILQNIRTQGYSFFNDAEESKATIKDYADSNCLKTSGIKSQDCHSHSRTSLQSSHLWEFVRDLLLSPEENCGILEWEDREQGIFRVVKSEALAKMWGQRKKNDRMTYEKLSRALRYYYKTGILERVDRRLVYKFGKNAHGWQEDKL
# In short: as §1
# ETV3 = molecular target: T12, ETV3 (Homo sapiens, UniProt P41162-2 1-143); conditions: protein: recombinant; tags: N-terminal GST; dsDNA, one strand shown
# T12 sequence: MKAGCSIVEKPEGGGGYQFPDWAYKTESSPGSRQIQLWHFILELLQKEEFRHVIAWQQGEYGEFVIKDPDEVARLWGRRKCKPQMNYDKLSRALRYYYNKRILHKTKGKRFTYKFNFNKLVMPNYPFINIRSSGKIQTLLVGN
# In short: as §1
# ETV6 = ETV6 (Homo sapiens, UniProt P41212 1-452); conditions: protein: recombinant; tags: N-terminal GST; dsDNA, one strand shown
# Chain of ETV6 (P41212 whole entry): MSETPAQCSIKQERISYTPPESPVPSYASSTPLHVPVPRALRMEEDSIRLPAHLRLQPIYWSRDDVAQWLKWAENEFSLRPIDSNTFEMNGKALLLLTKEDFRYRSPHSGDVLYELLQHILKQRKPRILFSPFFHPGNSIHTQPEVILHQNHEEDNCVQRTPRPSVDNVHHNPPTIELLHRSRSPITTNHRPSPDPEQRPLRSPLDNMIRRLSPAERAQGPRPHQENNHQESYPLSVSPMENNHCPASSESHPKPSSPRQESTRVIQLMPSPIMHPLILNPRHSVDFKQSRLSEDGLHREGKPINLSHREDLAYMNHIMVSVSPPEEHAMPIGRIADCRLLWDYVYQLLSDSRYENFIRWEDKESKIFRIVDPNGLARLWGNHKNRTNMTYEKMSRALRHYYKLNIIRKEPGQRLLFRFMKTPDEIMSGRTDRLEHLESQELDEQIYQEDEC
# In short: as §1
sequence,measurement,setting,value
GCTCTT,binding signal,FEV,"1.48 fold enrichment (6-mer frequency, TF over GST control)"
same,binding signal,ETV5,"1.53 fold enrichment (6-mer frequency, TF over GST control)"
same,binding signal,HSF1,"1.34 fold enrichment (6-mer frequency, TF over GST control)"
same,binding signal,SPIC,"1.31 fold enrichment (6-mer frequency, TF over GST control)"
same,binding signal,ELF4,"1.56 fold enrichment (6-mer frequency, TF over GST control)"
same,binding signal,ELK4,"1.41 fold enrichment (6-mer frequency, TF over GST control)"
same,binding signal,ETV2,"1.61 fold enrichment (6-mer frequency, TF over GST control)"
same,binding signal,ELF3,"1.58 fold enrichment (6-mer frequency, TF over GST control)"
same,binding signal,CRX,"1.55 fold enrichment (6-mer frequency, TF over GST control)"
same,binding signal,ETV1,"1.54 fold enrichment (6-mer frequency, TF over GST control)"
same,binding signal,ERF,"1.5 fold enrichment (6-mer frequency, TF over GST control)"
same,binding signal,ETV3L,"1.73 fold enrichment (6-mer frequency, TF over GST control)"
same,binding signal,ETS2,"1.41 fold enrichment (6-mer frequency, TF over GST control)"
same,binding signal,SPDEF,"1.34 fold enrichment (6-mer frequency, TF over GST control)"
same,binding signal,ETV7,"1.56 fold enrichment (6-mer frequency, TF over GST control)"
same,binding signal,ELF5,"1.52 fold enrichment (6-mer frequency, TF over GST control)"
same,binding signal,ETV3,"1.48 fold enrichment (6-mer frequency, TF over GST control)"
same,binding signal,ETV6,"1.45 fold enrichment (6-mer frequency, TF over GST control)"
